Bioassay records as filed in PubChem BioAssay.
Hits are enriched below; roughly 1.8% of the tested compounds scored in any of these assays.
TSHR antag: Antagonists of the Thyroid Stimulating Hormone Receptor: HTS campaign; activity change, negative = inhibition, % at 11.5 µM; TSHR-expressing cells, TSH-stimulated cAMP HTRF, 2 h; active compounds read low; actives 0.2% (n = 330,000);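 active means activity change below a set negative limit, meaning inhibition stronger than a set level, cut at about -70% in these data; inconclusive means activity change between two set negative limits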
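Competitive HTRF cAMP read-out (cryptate anti-cAMP antibody, cAMP-d2; 30 min, room temperature) in freshly harvested TSHR cells. Compounds added before TSH at EC80 (4nM final), followed by 2 hours' incubation at 37 deg C.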
GLP1R cytotox: qHTS of GLP-1 Receptor Inverse Agonists: Cytotox Screen | HEK293 cAMP-luciferase reporter cells, luminescence, 24 h | Potency, µM (titrated, usually from 38.3 µM), usual class: inhibitors | actives 0.13% (n = 410,000);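 further: loss of luciferase light is scored as toxicity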
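Compound-treated cells are incubated 24 hr at 37 deg C under 5% CO2 after a 12 hour attachment period, then luciferase detection reagent is added and luminescence is measured following 12 min at room temperature; lowered signal indicates toxicity.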
GLP1R ag: qHTS of GLP-1 Receptor Agonists | Potency, µM (top dose mostly 45.6 µM), usual class: activators | HEK293 GLP-1R CRE-luciferase, luminescence, 4-6 h; cells express a hypersensitive GLP-1R form | actives 0.007% (n = 380,000) | Glucagon-like peptide 1 receptor (Homo sapiens), P43220 | AID 624172, 2012
PTHR1 agonist: qHTS for PTHR1 Agonists: Primary Screen; Parathyroid hormone/parathyroid hormone-related peptide receptor (Homo sapiens), Q03431; HEK293 GP2 PTHR1 cells, GloSensor cAMP luminescence, 1 h; Potency, µM (series often up to 115 µM), actives largely listed as activators; actives 0.075% (n = 410,000); further: nearly all actives have a fitted effect of over 55% in size
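HEK-293-derived GP2 cells expressing PTHR1 and a GloSensor cAMP reporter, 3,000/well, plated overnight, given luciferin plus IBMX (each 0.5 mM as added) for 1 h at 37 °C, then compound for 1 h at 37 °C. Luminescence was read after 15 min at room temperature.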
GLP-1R inv ag: qHTS of GLP-1 Receptor Inverse Agonists (Inhibition Mode); HEK293 GLP-1R CRE-luciferase, luminescence, 24 h; GLP-1R form is constitutively active; Potency, µM (titrated, usually from 38.3 µM), usual class: inhibitors; actives 1.6% (n = 410,000); AID 624417, 2012; further: nearly all actives have a fitted effect of over 55% in size
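Inverse agonism was detected as reduced cAMP-driven luciferase luminescence after 24 h compound treatment. The cells were HEK293 clones expressing constitutively active human GLP-1R with the reporter. Reporter-only and GPR119 cell lines served as counterscreen controls.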
Hits are given with their value; 0 = inactive; ? = inconclusive; - = no result shown; [ ] = another dose, or the depositor's remark. Unless noted, the call rests on the fitted dose curve; in most records, active means well fitted curve in the direction sought with a large enough effect; inconclusive means small, poorly fitted or top-dose-only effect, or another doubt; inactive means no such curve, though single readings can be large; an effect the other way counts as inactive or inconclusive.

SMILES	TSHR antag	GLP1R cytotox	GLP1R ag	PTHR1 agonist	GLP-1R inv ag
COc1ccc(CNC(=O)c2sc3nc4n(c(=O)c3c2C)CCCC4)cc1	-	0	-	0	0
CCN(CC(=O)NCc1ccc(Cl)cc1)C(=O)NCc1ccc(Cl)cc1	0	0	0	0	?
CC(C)(C)NCC(O)COc1ccccc1C(C)(C)C (centres undefined)	0	0	0	0	7.9µM
COC(=O)c1[nH]c2cc(OC)ccc2c1NC(=O)CCN1CCN(c2ccccc2)CC1	0	0	0	0	0
COc1ccc(NC(=O)c2cccc(N3C(=O)NC4CC3(C)Oc3ccccc34)c2)cc1 (centres undefined)	0	0	0	0	4µM
CCCCCCSc1cccc(-c2nc3cc(C)ccn3c2NCc2ccccc2)c1	0	?	0	0	5µM
O=c1cc2nc(-c3ccccc3F)nc(SCc3ccc(Br)cc3)n2[nH]1	-	0	-	0	0
Cc1ccc(NC(=O)Cn2c(=O)c3cc(Cl)ccc3n3nncc23)cc1	-	0	0	0	0
CN(C)c1ccc(/C=C2/C[N+](C)(C)C/C(=C/c3ccc(N(C)C)cc3)C2=O)cc1	-	8.9µM	0	0	0
CCOC(=O)CNC(c1ccccc1)c1cc(Br)ccc1NC(=O)c1cccc(Cl)c1 (centres undefined)	-	0	-	0	8.9µM
S=C(NCCCN1CCOCC1)N1CCN(c2nc(-c3ccccc3)cs2)CC1	0	0	0	0	?
CCOC(=O)CCc1ccc(NC(=O)/C=C/c2ccc([N+](=O)[O-])o2)cc1	-	11µM	0	0	?
CCOC(=O)c1cc(S(=O)(=O)NCc2ccc(Cl)cc2)[nH]n1	-	0	-	0	0
COc1cccc(/C=N/NC(=O)c2cc(-c3ccccn3)nc3ccccc23)c1O	0	0	0	0	5µM
COC(=O)c1ccc(Cl)cc1NC(=O)Nc1nnc(N2CCCC2)s1	-	0	-	0	0
CC[C@]12c3[nH]c4cc(CCC(=O)N(C)C)ccc4c3CCN1C(=O)[C@@H](CC(=O)NCCC1=CCCCC1)C[C@@H]2C(=O)N1CCN(C(=O)c2ccco2)CC1	0	0	0	0	0
Cc1ccc(SCC(=O)NCc2ccccc2)cc1	0	0	0	0	0
CCC(C)Sc1cccc(-c2nc3ccc(C)cn3c2NCc2ccccc2)c1 (centres undefined)	-79	0	0	0	?
O=C(CNc1cccc(C(F)(F)F)c1)Nc1cccc(S(=O)(=O)N2CCCC2)c1	0	0	0	0	2.5µM
O=C(CSc1nnc(Cc2cccs2)n1CCc1ccccc1)N1CCCc2ccccc21	0	0	0	0	10µM
O=C(CC(c1ccccc1)c1ccccc1O)N1CCCC1 (centres undefined)	0	0	0	0	0
Cc1nc(-c2cccc(NC(=O)Nc3ccc([N+](=O)[O-])cc3)c2)no1	-	?	0	0	3.55µM
Cc1ccc(S(=O)(=O)N2C[C@H]3N(C(=O)OC(C)C)N(C(=O)OC(C)C)C[C@H](OC(=O)NCc4ccccc4)[C@@]3(O)C2)cc1	-	0	0	0	?
COc1ccccc1CN(C)CC(=O)Nc1cccc(S(=O)(=O)N2CCCC2)c1	0	0	0	0	?
CC(C)(C)NC(=O)NC(=O)COc1ccc(Br)cc1Br	0	0	0	0	10µM
SMILES	TSHR antag	GLP1R cytotox	GLP1R ag	PTHR1 agonist	GLP-1R inv ag
COc1ccc(-c2nc3c(C#N)c[nH]n3c2NC2CCCC2)c(OC)c1	-	0	-	0	0
Cc1ccccc1C1c2[nH]c3ccccc3c2C[C@H]2C(=O)N(C3CCN(Cc4ccccc4)CC3)CC(=O)N12 (some centres undefined)	0	-	-	-	-
CCOC(=O)c1c(C)[nH]c(N=Nc2ccccc2)c1C	0	?	0	0	10µM
C=C1C(=O)O[C@@H]2[C@@H]1CC/C(C)=C\CC[C@@]1(C)O[C@H]21	-	-	0	-	-
C/C(=N\NC(=S)Nc1cccc(C)c1)c1cc2ccccc2o1	0	?	0	0	0[7.66 µM]
COCCNC(=S)NN=C1CCCCC1	0	0[7.66 µM]	0	0	0[7.66 µM]
